Assay results reported in the supplement of paper PMC6853941.
Structures can show the parent of a compound that is named as a salt. Unmarked numbers belong to inactive results.

Tested on: MCF10A
Experiment: perturbation Mahalanobis distance of morphological profile vs DMSO controls (Mahalanobis distance (SD units)); higher = stronger morphological change, active = 7 or more
Settings: 72 h
Procedure: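 MCF10A cells were seeded onto drugs dispensed acoustically into 384-well plates, using one dose per drug chosen from its human peak plasma concentration, and incubated for 72 h at 37 °C. Cells were stained for DNA, tubulin and mitochondria and imaged; 78 CellProfiler features were extracted, plate-normalised and compared with DMSO wells.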

[1] = screen batch: Batch1_Mahalanobis_Distance
[2] = screen batch: Batch2_Mahalanobis_Distance

SMILES | perturbation Mahalanobis distance [1] | perturbation Mahalanobis distance [2]
O=C1Nc2ccc(Cl)cc2[C@@](C#CC2CC2)(C(F)(F)F)O1 [Efavirenz] (28.8 µM) | 3.91 | 4.25
O=C1CC2(CCCC2)CC(=O)N1CCCCN1CCN(c2ncccn2)CC1 [Buspirone] (0.05 µM) | 1.84 | 3.36
CNC(=O)c1cc(Oc2ccc(NC(=O)Nc3ccc(Cl)c(C(F)(F)F)c3)cc2)ccn1 [Sorafenib] (10.76 µM) | 2.94 | 2.6
CN(C)[C@@H]1C(O)=C(C(N)=O)C(=O)[C@@]2(O)C(O)=C3C(=O)c4c(O)cccc4[C@@](C)(O)[C@H]3C[C@@H]12 [Tetracycline] (45 µM) | 4.19 | 2.42
Cc1ccsc1C(=CCCN1CCC[C@@H](C(=O)O)C1)c1sccc1C [Tiagabine] (2.7 µM) | 2.46 | 3.14
O=C1c2c(O)ccc(O)c2C(=O)c2c(NCCNCCO)ccc(NCCNCCO)c21 [Mitoxantrone] (3.4 µM) | 9.47 (active) | 16.4 (active)
CC(C)(Sc1cc(C(C)(C)C)c(O)c(C(C)(C)C)c1)Sc1cc(C(C)(C)C)c(O)c(C(C)(C)C)c1 [Probucol] (12.58 µM) | 2.88 | 3.01
C[C@@H]1O[C@@]2(CS1)CN1CCC2CC1 [Cevimeline] (1.5 µM) | 3.07 | 3.45
CCCSc1ccc2nc(NC(=O)OC)[nH]c2c1 [Albendazole] (28.3 µM) | 13.8 (active) | 15.4 (active)
COCc1c(C(C)C)nc(C(C)C)c(/C=C/[C@@H](O)C[C@@H](O)CC(=O)O)c1-c1ccc(F)cc1 [Cerivastatin] (0.46 µM) | 13.3 (active) | 13.1 (active)
Cc1cc2cc3c(C)cc(=O)oc3c(C)c2o1 [Trioxsalen] (0.07 µM) | 2.32 | 2.45
Nc1nc(Cl)nc2c1ncn2[C@@H]1O[C@H](CO)[C@@H](O)[C@@H]1F [Clofarabine] (7.5 µM) | 10.2 (active) | 16.5 (active)
Nc1ncn([C@@H]2O[C@H](CO)[C@@H](O)[C@H]2O)c(=O)n1 [Azacitidine] (15.4 µM) | 14.8 (active) | 17.2 (active)
OC(c1cc(C(F)(F)F)nc2c(C(F)(F)F)cccc12)C1CCCCN1 (stereo not given) [Mefloquine] (23.8 µM) | 13.3 (active) | 17.1 (active)
CC(N=C(NC#N)Nc1ccncc1)C(C)(C)C (stereo not given) [Pinacidil] (8.3 µM) | 4.94 | 4.16
CCCc1cc(=O)[nH]c(=S)[nH]1 [Propylthiouracil] (90 µM) | 2.49 | 2.52
NC(N)=NCC1COC2(CCCCC2)O1 (stereo not given) [Guanadrel] (140.7 µM) | 2.66 | 2.51
Nc1cc(N2CCCCC2)nc(N)[n+]1OS(=O)(=O)[O-] [Minoxidil Sulfate] (4.3 µM) | 3.4 | 3.55
CO[C@H]1CC2CC[C@@H](C)[C@@](O)(O2)C(=O)C(=O)N2CCCC[C@H]2C(=O)O[C@H]([C@H](C)C[C@@H]2CC[C@@H](OCCO)[C@H](OC)C2)CC(=O)[C@H](C)/C=C(\C)[C@@H](O)[C@@H](OC)C(=O)[C@H](C)C[C@H](C)/C=C/C=C/C=C/1C [Everolimus] (0.95 µM) | 5.37 | 9.89 (active)
O=C1C(CCS(=O)c2ccccc2)C(=O)N(c2ccccc2)N1c1ccccc1 (racemic) [(+/-)-Sulfinpyrazone] (41.84 µM) | 3.46 | 2.61
CC(C)(C#N)c1cc(Cn2cncn2)cc(C(C)(C)C#N)c1 [Anastrozole] (0.51 µM) | 3.5 | 3.49
CC[N+](C)(C)Cc1ccccc1Br [Bretylium Tosylate] (84.1 µM) | 2.48 | 2.83
Cc1ncc([N+](=O)[O-])n1CCO [Metronidazole] (58.4 µM) | 3.04 | 2.36
Clc1ccc(C(c2ccccc2Cl)C(Cl)Cl)cc1 (stereo not given) [Mitotane] (62.5 µM) | 3.41 | 4.02
CCCCCCCN(CC)CCCC(O)c1ccc(NS(C)(=O)=O)cc1 (stereo not given) [Ibutilide] (0.08 µM) | 2.16 | 2.06
